Test results taken from the supplement of paper PMC6555819.

Legend:
Test in all cases: PBM binding z-score (relative to random genomic background probes); higher = stronger binding; sequences stand for … in GC…GCGATTGACAGCGTAGAATGAAGG
[1] = system: FXR:RXRa (NR concentration 270 nM, RXRa partner concentration 90 nM)
In short: (§1)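 Antibodies against each partner of ligand-free nuclear receptor dimers (one per run) detected binding on custom Agilent 4×180K protein-binding microarrays after 1 h incubation. The double-stranded probes had 34-nt variable regions carrying direct-repeat seeds, single-nucleotide variants, half-site ablations and random human genomic background sequences. Binding z-scores, from regression-normalized fluorescence, use the random background probes as reference.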

[2] = system: LXRa:RXRa (NR concentration 270 nM, RXRa partner concentration 90 nM)
In short: as §1

[3] = system: LXRa homodimer (NR concentration 270 nM)
In short: as §1

[4] = system: LXRb:RXRa (NR concentration 270 nM, RXRa partner concentration 90 nM)
In short: as §1

[5] = system: LXRb homodimer (NR concentration 270 nM)
In short: as §1

[6] = system: PPARa:RXRa (NR concentration 270 nM, RXRa partner concentration 90 nM)
In short: as §1

[7] = system: PPARg:RXRa (NR concentration 180 nM, RXRa partner concentration 90 nM)
In short: as §1

[8] = system: PPARg:RXRa 270nM:90nM, anti-RXR (NR concentration 270 nM, RXRa partner concentration 90 nM)
In short: as §1

[9] = system: PPARg:RXRa 30nM:10nM, anti-RXR (NR concentration 30 nM, RXRa partner concentration 10 nM)
In short: as §1

[10] = system: PPARg:RXRa 90nM:30nM, anti-RXR (NR concentration 90 nM, RXRa partner concentration 30 nM)
In short: as §1

[11] = system: PPARg:RXRa DBDmut IVT, anti-RXR (DBD mutation: RXRa K156A/R161A, NR concentration 270 nM, RXRa partner concentration 90 nM)
In short: as §1

[12] = system: PPARg:RXRa IVT, anti-PPARg (NR concentration 270 nM, RXRa partner concentration 90 nM)
In short: as §1

[13] = system: PPARg DBDmut:RXRa IVT, anti-PPARg (DBD mutation: PPARg1 K132A/R137A, NR concentration 270 nM, RXRa partner concentration 90 nM)
In short: as §1

[14] = system: PPARg DBDmut IVT, anti-PPARg (DBD mutation: PPARg1 K132A/R137A, NR concentration 270 nM)
In short: as §1

[15] = system: PPARg homodimer (NR concentration 180 nM)
In short: as §1

[16] = system: PXR:RXRa (NR concentration 270 nM, RXRa partner concentration 90 nM)
In short: as §1

[17] = system: PXR homodimer (NR concentration 270 nM)
In short: as §1

[18] = system: RARa:RXR (NR concentration 270 nM, RXRa partner concentration 90 nM)
In short: as §1

[19] = system: RARa homodimer (NR concentration 270 nM)
In short: as §1

[20] = system: RARb:RXRa (NR concentration 270 nM, RXRa partner concentration 90 nM)
In short: as §1

Sequence	PBM binding z-score [1]	PBM binding z-score [2]	PBM binding z-score [3]	PBM binding z-score [4]	PBM binding z-score [5]	PBM binding z-score [6]	PBM binding z-score [7]	PBM binding z-score [8]	PBM binding z-score [9]	PBM binding z-score [10]	PBM binding z-score [11]	PBM binding z-score [12]	PBM binding z-score [13]	PBM binding z-score [14]	PBM binding z-score [15]	PBM binding z-score [16]	PBM binding z-score [17]	PBM binding z-score [18]	PBM binding z-score [19]	PBM binding z-score [20]
ACTCGGAGGAAAAAGGTCAGAGCTACGCCAGTGA	2.49	3	0.501	2.45	-0.26	3.73	2.6	3.2	1.2	2.74	-0.318	1.1	0.319	-0.672	1.74	2.65	0.00836	3.29	1.23	3.88
AGTCAAAGTTCACTAGGTAAGGTAAGATTCAGCT	5.15	4.75	3.2	3	1.19	4.4	6.73	5.99	3.11	5.44	1.79	4.24	1.06	0.795	2.55	3.83	2.61	3.3	1.36	4.8
CGAACTAGGTCTTCCAGGACAGTGAATACATTGA	0.011	-0.496	0.128	-0.568	-0.706	0.796	0.846	0.622	-0.0415	0.143	4.68	3.48	0.439	0.129	-0.375	-0.421	-0.138	-0.242	-0.331	0.384
CCGACTGGGGCATCAGGTTACCATAAGCCAGCCC	-0.188	0.277	-0.351	-0.136	-1.31	0.743	1.33	1.59	-0.0759	1.03	3.34	3.84	-0.621	-1.56	0.326	-0.505	-0.821	-0.109	-0.776	1.01
GCGACTGGGGCAAAGCAGTTTACCATAAGGTTGG	-0.303	-0.296	-0.507	-0.071	-1.21	0.822	1.17	1.31	-0.433	0.756	4.75	3.5	0.0777	-0.489	0.131	0.655	-0.386	-0.18	-0.418	0.776
CCTAGCAGGCCAGCGTCACTCAAGCATTTCGCTT	-0.634	-0.323	-0.436	-0.45	-0.612	-0.652	-0.466	-1.02	-1.25	-0.939	0.696	-0.171	-1.15	-1.61	-0.299	-0.806	-0.554	-0.721	-0.187	-0.122
GGAACGAGGGCATTCGAGTTGAGAGCATGGCGAT	1.64	1.88	-0.277	0.172	-0.777	1.5	0.715	1.11	-0.289	0.498	3.26	2.42	-0.0251	-0.828	-0.126	3.24	0.951	0.847	-0.731	1.99
TCTTGTAGATCAATAGAGGTTAAGCAAGTGCGCT	0.958	2.62	0.281	1.34	-0.1	2.08	0.0342	1.71	2.75	2.4	1.66	1.19	0.792	-0.371	0.43	3.72	0.269	1.89	0.018	0.837
CGAACTAGGTCTTTGACAGGACAGTGAATAGTAA	-0.13	0.047	-0.136	-0.238	-0.525	0.769	0.674	0.585	0.162	0.43	4.79	3.63	0.956	0.308	0.0171	-0.285	-0.19	0.0375	-0.136	0.0398
CCGACTGGGGCAAGGCTACCATAACGCACAGCCA	-0.0743	-0.335	-0.467	-0.273	-1.05	-0.00984	1.08	0.83	-0.201	0.0921	2.56	2.89	-0.229	-0.37	-0.287	-0.481	-0.488	-0.164	-0.086	0.763
CCTTACGGGTCACTGACCGGTTATAGCATTTGGA	5.3	5.49	1.84	4.04	0.194	5	3.68	4.28	1.31	2.95	3.02	3.86	1.44	-0.432	2.45	2.93	0.0567	3.72	1.71	3.96
GCTGCTAGGTCAGGTTAGTCAGCTAACGGGTACG	1.16	0.852	-0.246	0.282	-0.367	1.51	0.774	1.17	-0.493	0.602	2.9	2.42	-0.896	-1.02	0.349	0.128	-0.498	0.677	-0.907	3.29
GATACAGGGTCAAGGCCAGGGTACGCGTATTGAT	6.68	4.26	-0.139	3.62	-0.397	5.82	5.63	5.3	2.2	4.46	1.85	4.19	0.695	0.43	3.1	4.32	0.122	5.19	0.648	4.5
CCTTGGAGGACAGAAGGTCAGAGCTGTCCGCTTT	1.46	1.83	0.306	1.23	-0.609	2.23	0.715	2.34	0.178	1.81	0.658	1.17	-1.14	-2.25	1.98	1.69	0.0669	2.36	0.737	3.29
TCTTGTAGATCAGCAGGTTAAGAATGCTGGCCAA	-0.0205	0.0347	-0.38	0.151	-0.573	0.607	-0.224	1.26	2.68	2.04	1.36	0.428	-0.195	-0.491	0.12	0.00264	-0.0255	0.239	-0.0617	0.12
GCTATTAGTTGAAAGTGCAACCGAATGATTCTCG	0.0358	0.479	0.0569	0.177	0.0186	1.33	1.28	2.92	1.24	2.72	0.238	0.262	0.449	0.384	0.768	0.683	0.384	0.526	0.153	0.775
CCTAGTTGGTCAGTAGGTCACACACCGGATATGA	1.75	1.75	1.22	1.64	0.533	3.62	4.58	4.46	2.18	3.85	4.79	5.74	0.241	0.396	3.06	1.68	0.364	2.76	2.47	2.91
CCGCCTGGGGCAAAGGTTACCATACTCAGTACGA	1.58	1.77	0.256	2.07	-1.01	4.22	7.52	7.16	5.72	7.35	0.0766	3.23	-0.483	-0.8	2.34	2.62	-0.268	4.07	0.0335	2.47
ATCGAAAGGTCGACGAGGTGAGTATACACCGTTT	4.62	3.32	-0.0538	2.73	0.533	4.52	2.85	3.18	1.02	2.34	0.442	1.82	0.853	1.45	1.32	3.15	0.642	4.09	1.19	3.73
ATCGAAAAGTCGTGAGGTGAGTATACAGAAAGGC	0.379	0.127	-0.461	-0.0752	-0.13	0.351	0.623	-0.104	0.404	0.0436	-0.639	0.331	0.929	1	0.473	0.0533	-0.117	0.486	0.556	0.552
ATATGTAGGTTTTCGGGTCATTCAGTTTGCGCAT	3.26	2.94	1.41	3.14	1.57	4.19	3.95	4.14	1.9	3.5	5.6	5.42	1.9	1.31	2.39	4.14	8.75	3.74	1.72	2.17
ACTTACGGGTCAACTAGGTTATAGCACGCGTATA	6.74	4.89	0.702	4.49	0.758	5.8	6.09	5.5	2.25	4.51	3.88	4.98	1.29	1.61	2.6	4.26	0.766	4.91	1.54	4.36
GCTAACAGGCCATTTGGGTCACTCAATGACGGGC	0.418	0.268	-0.00824	0.389	-0.169	1.73	0.912	0.349	-0.624	-0.263	1.61	1.82	-0.246	-0.627	0.24	0.795	0.0442	1.03	-0.111	1.81
TGACCAAGGTGAAGGTCGTTGATCCCTCTGTAGA	2.13	1.77	-0.327	1.57	-1.14	2.49	2.18	3.17	0.953	2.49	1.27	2.71	-0.305	-0.387	0.818	1.26	-0.313	1.8	-0.922	2.11
AGAATGAGGTTATACGTAGATCAGAGAAGAAAGT	2.4	1.86	0.0397	1.57	0.2	3.2	2.36	2.1	0.792	1.45	3.8	2.41	0.986	0.988	1.35	1.1	0.455	1.51	0.376	1.38
CCTACTGGGCCAAGGTAATTGATCAGTCAAAGCA	-0.458	-0.478	-0.526	-0.461	-0.835	0.508	0.767	1.22	0.0282	0.531	4.09	3.56	-0.62	-0.619	-0.616	-0.363	-0.674	0.0953	-0.936	0.0612
AGAACTAGGGCACGCTGAGTTGATAGCAGAGTAG	-0.159	-0.0416	-0.762	-0.394	-0.896	3.01	5.21	4.47	1.85	3.37	8.03	7.98	3.17	2.05	0.0464	0.214	-0.312	-0.11	-0.599	1.58
CCTACTGGGCCAAAAAGGTTATTGATGCCGATAA	-0.207	0.612	0.14	1.08	-0.751	2.15	0.965	1.85	0.374	1.29	3.45	2.94	-0.965	-0.43	0.601	0.934	0.529	1.67	0.386	1.15
